Among the data in PubChem BioAssay AID488922 (Johns Hopkins Ion Channel Center, 2010) are B-score values, retold here.

The campaign covered roughly 310,000 compounds. About 3,800 (1.2%) were called active.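 How the source made its calls: active means ratio B-score over 3 SD below the library mean, with starting fluorescence within 5 SD of its mean; inactive means the rest, inconclusive results apart.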 This excerpt belongs to a sample that is enriched for actives.

The target in the assay is Potassium channel subfamily K member 9 (Homo sapiens) (UniProt Q9NPC2). Briefly: blockers of human TASK-3 (KCNK9) channel – HEK293 cells, thallium flux, primary screen (AID 488922).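 On B-score: negative B-score means less thallium flux so channel inhibition.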 Particulars: HEK293 KCNK9, FluxOR thallium flux fluorescence, at 10 µM; active compounds read low.
Chain of Potassium channel subfamily K member 9 (Homo sapiens) (Q9NPC2 whole entry, looked up): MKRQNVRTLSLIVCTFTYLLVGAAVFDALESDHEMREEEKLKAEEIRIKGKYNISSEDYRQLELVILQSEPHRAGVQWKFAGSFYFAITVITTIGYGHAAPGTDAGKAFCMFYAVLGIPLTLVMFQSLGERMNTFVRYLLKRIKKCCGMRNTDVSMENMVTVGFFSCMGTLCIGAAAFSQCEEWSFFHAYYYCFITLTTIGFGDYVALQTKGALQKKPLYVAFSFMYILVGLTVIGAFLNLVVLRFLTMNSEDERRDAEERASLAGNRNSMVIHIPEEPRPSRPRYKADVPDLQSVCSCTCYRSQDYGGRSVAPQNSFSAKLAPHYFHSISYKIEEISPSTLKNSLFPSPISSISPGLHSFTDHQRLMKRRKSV
`Fc1ccc(/C=N/Nc2nc(-c3cccnc3)nc3ccccc23)cc1`: the B-score entry is “inactive”.

Consider `COc1ccccc1NC(=O)CSc1nc2sc(C)c(C)c2c(=O)n1Cc1ccco1`, for which the B-score is -9.54 (active).

Turning to `O=C(CCc1n[nH]c(=O)[nH]c1=O)N/N=C/c1ccc(Br)o1`, the B-score result is “inactive”.

In the case of `COc1cc(C(=O)NCC(=O)N2CC=C(c3ccccc3)CC2)cc(OC)c1OC`, the B-score result is “inactive”.

For `CC(C)(C)c1nnc(NC(=O)C2c3ccccc3Oc3ccccc32)s1`, the B-score entry is “inactive”.

For `Cc1c(C(=O)NC2CCCCC2)oc2ccccc12`, the B-score result is “inactive”.

As to `CCOC(=O)C1CCc2nc3ccccc3c(=O)n21` (stereo not given), the B-score result was “inactive”.

Consider `CCC(c1nnnn1Cc1ccco1)N(CCc1ccccc1)Cc1cc2ccc(OC)cc2[nH]c1=O` (stereo not given), for which the B-score result was “inactive”.

For the compound `CC(/C=N/NC(=O)c1cc(-c2ccc3ccccc3c2)n[nH]1)=C\c1ccco1`, the B-score was -6.63 (active).

In the case of `Cc1ccc(CSCC(=O)N(C)CC(=O)Nc2ccc(C)cc2)cc1`, the B-score entry is “inactive”.

On to `CCC(C)c1ccc(NC(=S)N2CCCC2)cc1` (stereo not given), for which the B-score result was “inactive”.

As for `O=C(COC(=O)c1cccs1)NCc1cccs1`, the B-score entry is “inactive”.

For `O=c1c([N+](=O)[O-])cc(C(F)(F)F)cn1Cc1cccc(Cl)c1`, the B-score entry is “inactive”.

For the compound `O=C(N/C(=C\c1ccc([N+](=O)[O-])cc1)C(=O)N1CCCCC1)c1ccco1`, the B-score entry is “inactive”.

Regarding `Cc1cccc(NC(=O)CSc2nnc(CCCCCNC(=O)OC(C)(C)C)o2)c1C`, the B-score entry was “inactive”.

`COc1cccc(-c2ccc(SCC(=O)N3CCN(c4ccccc4)CC3)nn2)c1`: the B-score result was “inactive”.

Take `c1ccc(C2=Nc3cccc4cccc(c34)N2)cc1`: the B-score result is “inactive”.

Take `COCCNC(=O)Cn1cc(C(=O)c2cccs2)c2ccccc21`: the B-score entry was “inactive”.

Turning to `O=C(COc1ccc([N+](=O)[O-])cc1Cl)Nn1cnnc1`, the B-score entry is “inactive”.

As for `COc1ccc(-c2cc(C(F)(F)F)nc(NCc3cccnc3)n2)cc1`, the B-score result is “inactive”.

Consider `COc1ccc(-c2nc(N)ncc2-c2ccc(Cl)cc2)c(O)c1`, for which the B-score entry is “inactive”.

Turning to `CCC1=NN(C(=O)Cc2ccc([N+](=O)[O-])cc2)C(O)(c2ccc(Br)cc2)C1` (stereo not given), the B-score is -9.93 (active).

Turning to `O=C(CCc1nnc2ccc(NCc3ccccc3Cl)nn12)NCC1CCN(C2CCCC2)C1` (stereo not given), the B-score result is “inactive”.

Turning to `Cc1ccc(S(=O)(=O)N2CCC(C(=O)NCCC3=CCCCC3)CC2)cc1C`, the B-score result is “inactive”.

For `CCCc1cc(=O)oc2cc(OCC(=O)Nc3ccc(CN4CCOCC4)cc3)c(Cl)cc12`, the B-score result is “inactive”.

For the compound `CC1(c2cccc([N+](=O)[O-])c2)CC(C)(C)N(C(=O)c2ccccc2)c2ccccc21` (stereo not given), the B-score was -7.5 (active).

For `COc1ccc(CN(C)C(=O)CC(c2ccccc2)c2ccccc2)cc1`, the B-score entry is “inactive”.

Regarding `Cc1cccc2[nH]c(CN(C)C(=O)C3CCC(=O)N(CCc4ccccc4)C3)nc12` (stereo not given), the B-score entry was “inactive”.

Turning to `CCOC(=O)C1=C(C)Nc2sc(C(=O)c3ccc(Br)cc3)c(N)c2C1c1ccc(C(=O)OC)cc1` (stereo not given), the B-score is -9.37 (active).

As to `COc1ccc(C(C)C)cc1S(=O)(=O)Nc1ncn[nH]1`, the B-score result was “inactive”.

Consider `Cc1ccccc1-c1nc(CS(=O)(=O)CC(=O)NC(C)c2ccccc2)c(C)o1` (stereo not given), for which the B-score result is “inactive”.

`COc1ccc(-c2nnn(CC(=O)N(CCO)C(C(=O)NC3CCCC3)c3ccc(F)cc3)n2)cc1` (stereo not given): the B-score entry is “inactive”.

Regarding `CCC(C)NC(=O)CN(C1CCCCC1)S(C)(=O)=O` (stereo not given), the B-score result is “inactive”.

Consider `O=C(COC(=O)C1CC2C=CC1C2)Nc1ccccc1` (stereo not given), for which the B-score result was “inactive”.

For `CCOC(=O)c1nnn2c3ccccc3c(=O)n(C)c12`, the B-score entry was “inactive”.

For `O=C(CN1CCN(c2nc(-c3ccccc3)cs2)CC1)NCc1ccc2c(c1)OCO2`, the B-score entry is “inactive”.

Regarding `CC(Sc1nc2cc(Cl)ccc2s1)C(=O)Nc1ccc2c(c1)OCO2` (stereo not given), the B-score is -7.35 (active).

`CC(C)c1ccc2c(c1)c(SC(C)(C)C)c(CC(C)(C)C(=O)O)n2Cc1ccc(Cl)cc1`: the B-score result is “inactive”.

Turning to `O=C1c2ccccc2S(=O)(=O)N1CC(O)Cn1c2ccccc2c2ccccc21` (stereo not given), the B-score is -10.9 (active).

Take `CCN(CC)C(=O)CN(c1cccc([N+](=O)[O-])c1)S(=O)(=O)c1ccccc1`: the B-score result is “inactive”.

As for `COc1ccc(C2Nc3ccccc3C(=O)N2Cc2ccccc2)cc1Cn1nnc2ccccc21` (stereo not given), the B-score is -8.45 (active).

In the case of `O=C(/C=C/c1ccccc1)Oc1coc(CSc2ncccn2)cc1=O`, the B-score entry is “inactive”.

Regarding `CCCn1c(=N)n(CC(=O)c2ccc(Cl)c(Cl)c2)c2ccccc21`, the B-score was -7.8 (active).

As for `Cn1nc(-c2ccc(Cl)cc2)c2cc(C(=O)NCc3ccco3)sc21`, the B-score entry is “inactive”.

For `COc1ccc(C(=O)/C=C/c2cccnc2)c(OC)c1`, the B-score entry is “inactive”.

For the compound `COc1ccc(OC)c(C(c2nnnn2C(C)(C)C)N2CCc3ccccc3C2)c1` (stereo not given), the B-score entry was “inactive”.

`CCSc1nsc(NC(=O)Nc2cccc(C(C)=O)c2)n1`: the B-score entry was “inactive”.

Take `Cc1cc(C)c(C)c(S(=O)(=O)Nc2ccc(O)cc2)c1C`: the B-score result is “inactive”.

On to `COc1ccc(-c2noc(COc3ccc(Cl)c(C)c3)n2)cc1`, for which the B-score entry was “inactive”.

In the case of `CCNC(=O)NC(=O)C(C)OC(=O)c1cc(S(=O)(=O)N2CCCCCC2)ccc1OC` (stereo not given), the B-score entry was “inactive”.

For the compound `c1ccc(C(c2ccccc2)N2CCN(Cc3nnnn3C3CCCCC3)CC2)cc1`, the B-score was -14.6 (active).

For the compound `COc1ccc(Br)cc1CN(C)CC(=O)Nc1cc(Cl)cc(Cl)c1`, the B-score result is “inactive”.

Turning to `CCC(C)C(=O)Nc1ccccc1N1CCN(c2ccc(F)cc2)CC1` (stereo not given), the B-score entry is “inactive”.

For the compound `CCOC(=O)C(NS(=O)(=O)c1ccc(C)cc1)(C(F)(F)F)P(=O)(OCC(C)C)OCC(C)C` (stereo not given), the B-score entry was “inactive”.

Turning to `Cn1cc(CCC(=O)NCc2ccc3c(c2)OCO3)c2ccccc21`, the B-score entry is “inactive”.

For the compound `Cc1cc(NC(=O)/C=C/C(=O)N(CC(=O)NC2CCCC2)c2ccc(F)cc2)no1`, the B-score entry was “inactive”.

`Cc1ccc(CNC(=O)CCS(=O)(=O)c2ccc3c(c2)CC(C)N3C(=O)C2CC2)o1` (stereo not given): the B-score result is “inactive”.

Take `Cc1ccc(N2CC(C(=O)Nc3ccc(S(=O)(=O)N4CCCC4)cc3)CC2=O)cc1C` (stereo not given): the B-score result is “inactive”.

`O=[N+]([O-])c1c(NCCO)cc(Sc2nc3ccccc3s2)c2nonc12`: the B-score entry was “inactive”.

As to `COc1ccc(C)cc1NC(=O)Nc1ccccc1SC`, the B-score entry is “inactive”.

In the case of `COc1ccc(OC)c(C(=O)c2coc3ccc(O)c(CN4CCOCC4)c23)c1`, the B-score entry was “inactive”.

In the case of `COc1ccc([N+](=O)[O-])cc1-c1nc2ccccc2nc1-c1ccccc1`, the B-score is -9.17 (active).

As to `Cc1nc(N2CCN(c3ccccn3)CC2)c2c(C)c(C(=O)Nc3ccc(F)c(Cl)c3)sc2n1`, the B-score is -10.3 (active).

On to `Cc1ccc(C(=O)OCC(=O)N2CC(C)CC(C)C2)cc1S(=O)(=O)N1CCCCC1` (stereo not given), for which the B-score entry is “inactive”.

`CCCCc1cc(=O)oc2c(C)c(OCC(=O)N3CCC(C(N)=O)CC3)ccc12`: the B-score entry was “inactive”.

On to `Cc1ccc(-c2csc(N3CCN(c4cc5c(cc4Cl)nc(-c4ccncc4)n5CCOCCO)CC3)n2)cc1`, for which the B-score result is “inactive”.

On to `CCC[C@@H]1C[C@@]1(CCC)[C@@H](NC(=O)c1ccccc1)c1ccc(C(=O)OC)cc1`, for which the B-score entry was “inactive”.

On to `Cc1ccc(N2C(=O)C(NC(=O)c3c(F)cccc3F)(C(F)(F)F)C3=C2CC(C)(C)CC3=O)cc1` (stereo not given), for which the B-score entry was “inactive”.

Turning to `COc1cccc(CNc2nc(C(F)(F)F)nc3ccccc23)c1`, the B-score is -8.03 (active).

Take `O=c1c2c3c(sc2n(CCN2CCCC2)c(=O)n1Cc1ccccc1)CCCCC3`: the B-score entry was “inactive”.

On to `c1ccc(C2c3[nH]c4ccccc4c3CCN2Cc2cccn2-c2cccnc2)nc1` (stereo not given), for which the B-score entry was “inactive”.

For `O=C(/C=C/c1ccc(N2CCOCC2)cc1)c1ccccc1`, the B-score result is “inactive”.

For `CC(C)[C@@H](NC(=O)OC(C)(C)C)C(=O)NCC1CCC(C(=O)N[C@@H](Cc2ccccc2)C(=O)O)CC1` (stereo not given in full), the B-score result was “inactive”.

`Cc1ccc(S(=O)(=O)Cc2cc(-c3ccc(Cl)cc3)no2)cc1`: the B-score entry was “inactive”.

Turning to `Cc1cc(C)nc(NS(=O)(=O)c2ccc(N3C(=O)C4CCCCC4C3=O)cc2)n1` (stereo not given), the B-score result is “inactive”.

Take `Fc1ccccc1C(c1nnnn1Cc1ccc2c(c1)OCO2)N1CCN(Cc2ccccc2)CC1` (stereo not given): the B-score entry is “inactive”.

For the compound `O=C(CNCCC1=CCCCC1)Nc1ccccc1N1CCCCCC1`, the B-score was -8.91 (active).

Turning to `O=C(Oc1ccccc1C(=S)N1CCCCC1)c1cc([N+](=O)[O-])cc([N+](=O)[O-])c1`, the B-score result is “inactive”.

Take `CC(=O)c1ccccc1OCc1ccc(C(=O)c2ccccc2)cc1`: the B-score is -6.64 (active).

On to `O=C(/C=C/c1cccc([N+](=O)[O-])c1)N1CCN(Cc2ccccc2)CC1`, for which the B-score result was “inactive”.

On to `Cc1ccc(C2=Nc3c(ccc4ccccc34)C(c3ccncc3)=NN2)cc1`, for which the B-score is -10.7 (active).

On to `Cc1cc(Oc2ccc(Cl)cc2)nc(SCC(=O)c2ccccc2)n1`, for which the B-score was -11.2 (active).

Consider `COc1ccccc1NC(=O)C1=C(C)Nc2nc3ccccc3n2C1c1cccs1` (stereo not given), for which the B-score entry is “inactive”.

Turning to `CC(C)C[C@@H](CO)N1CCN(Cc2ccc(O)cc2)CCC1=O`, the B-score result is “inactive”.

Turning to `CN(C(=O)CCN1C(=O)/C(=C/c2ccccc2F)SC1=S)C1CCS(=O)(=O)C1` (stereo not given), the B-score entry is “inactive”.

`CCN(C(=O)c1ccc(Br)cc1)c1ccccc1`: the B-score entry is “inactive”.

As to `CCOc1ccc(NC(=O)N(CC(C)C)CC(C)C)cc1`, the B-score result is “inactive”.

Turning to `O=C(CCl)N(Cc1cccc([N+](=O)[O-])c1)c1cccc(Cl)c1`, the B-score entry was “inactive”.

Take `CCCOc1ccc2c3c(c(=O)oc2c1OCCC)CCC3`: the B-score is -13.7 (active).

For the compound `COc1ccc(C2CC(c3cccs3)=NN2c2nc(C)c(C(C)=O)s2)cc1OC` (stereo not given), the B-score entry is “inactive”.

With `Cc1ccccc1NC(=S)NNC(=O)c1cccc(Br)c1`, the B-score result was “inactive”.

In the case of `Cc1cccc(C)c1NC(=O)c1ccc(CN2CCc3ccccc3C2)cc1`, the B-score result is “inactive”.

Consider `COc1cc(C(=O)NCc2cc3cc(Cl)ccc3n2C)cc(OC)c1OC`, for which the B-score result is “inactive”.

As for `CCOC(=O)[C@@H]1[C@H]2COc3ccc(Br)cc3[C@H]2N2C(=O)N(c3ccc(Cl)cc3)C(=O)[C@@]12C`, the B-score is -10.9 (active).

Regarding `CCC1CCCCN1C(=S)Nc1ccc(C(C)=O)cc1` (stereo not given), the B-score result was “inactive”.

On to `O=C(NNc1ccccc1Cl)C(O)(c1cccc(C(F)(F)F)c1)c1cccc(C(F)(F)F)c1`, for which the B-score is -8.19 (active).

`CCOC(=O)c1ccc(NC(=O)Cc2cccs2)cc1`: the B-score entry was “inactive”.

Consider `CCOc1ccccc1NC(=S)N1CCN(c2cccc(C)c2C)CC1`, for which the B-score was -6.79 (active).

With `COc1cccc(NC(=O)CN2CCN(c3nc(-c4cccc(OC)c4)cs3)CC2)c1`, the B-score entry is “inactive”.

With `CCCCNS(=O)(=O)c1ccc2nc(SCC(=O)Nc3cc(C)cc(C)c3)[nH]c2c1`, the B-score result is “inactive”.

Take `Cc1ccc(Cl)cc1NC(=S)N(CCN(C)C)Cc1cccs1`: the B-score result is “inactive”.

As to `CC(c1ccco1)N(C(=O)Nc1ccccc1)C1CCCCC1` (stereo not given), the B-score result is “inactive”.

As for `O=C(Nc1ccccc1N1CCN(c2ccccc2)CC1)c1cccc(F)c1`, the B-score entry was “inactive”.

As for `CN(Cc1c(F)cccc1Cl)S(=O)(=O)c1cccs1`, the B-score result is “inactive”.

On to `CC(C)C(=O)NC(=S)Nc1ccccc1F`, for which the B-score entry is “inactive”.
